According to PubChem BioAssay AID504652 (National Center for Advancing Translational Sciences (NCATS), 2011):
“And” between values parts separate entries of the source, which are not always exact repeats. Equal values may be shown once. The campaign covered roughly 360,000 compounds. About 11,000 (3.1%) were called active. No stated cut-off is given here; in the data, active means activity change below about -30%; inactive means the rest. For the sample, actives were picked, then their nearest neighbours and some compounds at random.

Biological target: D(1A) dopamine receptor (Homo sapiens) (UniProt P21728)
Experiment: Antagonist of Human D 1 Dopamine Receptor: qHTS
Details: HEK293 TREx D1 cells, calcium flux, dopamine EC80; at 10 µM; stronger effect = lower value
Outline: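 After overnight tetracycline induction at 30 C, force-coupled D1 HEK293 cells took up a no-wash calcium dye at room temperature. Compounds were added and monitored 180 s, and the response to EC80 dopamine was then recorded.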
On the % scale 0 is the no-effect control and ±100 the full control effect.

D(1A) dopamine receptor (Homo sapiens), sequence (P21728 whole entry, looked up): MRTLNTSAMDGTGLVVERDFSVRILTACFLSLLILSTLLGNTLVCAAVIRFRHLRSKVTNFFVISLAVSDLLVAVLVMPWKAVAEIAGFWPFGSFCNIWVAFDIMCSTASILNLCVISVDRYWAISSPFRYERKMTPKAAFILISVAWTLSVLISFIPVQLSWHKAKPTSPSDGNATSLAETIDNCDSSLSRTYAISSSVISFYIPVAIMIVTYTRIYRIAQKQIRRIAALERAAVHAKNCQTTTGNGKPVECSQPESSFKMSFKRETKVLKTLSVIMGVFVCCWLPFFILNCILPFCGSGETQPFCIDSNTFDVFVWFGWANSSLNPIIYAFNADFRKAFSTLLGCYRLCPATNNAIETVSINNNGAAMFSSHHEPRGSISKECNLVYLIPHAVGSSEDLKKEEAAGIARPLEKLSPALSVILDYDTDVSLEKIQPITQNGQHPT

Row | Structure (SMILES) | activity change, negative = inhibition
1 | S=C(NCCc1ccccc1)NCC1CCCO1 (configuration not stated) | 5.26% (inactive)
2 | Cc1ccc(C)c(N2CCN(CCCNC(=O)Nc3ccc(Cl)cc3)CC2)c1 | -58.4% (active)
3 | CN(C)CC/C=C1\c2ccccc2CSc2ccccc21 | -62.1% (active)
4 | CCN(Cc1ccccc1)C(=O)c1cn(-c2cccc(OC)c2)c(=O)c2ccccc12 | -4.13% (inactive)
5 | CN(c1ccccc1)S(=O)(=O)c1cccc(NC(=O)Cc2ccc(Cl)cc2)c1 | -23.4% (inactive)
6 | CCc1ccccc1NC(=O)Cc1ccc(NC(=O)N2CCCCc3ccccc32)cc1 | -2.99% (inactive)
7 | O=C(NCCc1c[nH]c2ccccc12)C1CCN(Cc2ccc(Br)cc2)CC1 | -56.3% (active)
8 | CC(CNC(=O)c1nnc(Cc2cccc(F)c2)o1)c1ccccc1 (configuration not stated) | 0.636% (inactive)
9 | COc1ccc(-c2noc(CSc3nc4ccc(C)cc4[nH]3)n2)cc1 | -1.27% (inactive)
10 | O=C(/C=C/c1cn(CC(O)CN2CCc3ccccc32)c2ccccc12)c1ccc(Br)cc1 (configuration not stated) | -3.99% (inactive)
11 | O=S(=O)(c1ccc2c(c1)OCCCO2)N1CCN(S(=O)(=O)c2c(F)cccc2F)CC1 | -7.05% (inactive)
12 | Cc1cccc(N2CCN(C3=C(c4ccccc4)C(=O)c4ccccc43)CC2)c1C | 18% (inactive)
13 | COc1ccc(NC(=O)c2cnc(Nc3ccc(C)c(Cl)c3)c3ccccc23)cc1OC | 0.261% (inactive)
14 | C#CCOCCOCCOCCNc1nc(N2CCN(C(=O)[C@H](CCC(=O)O)n3cc(C(N)CO)nn3)CC2)nc(N2CCN(C(=O)[C@H](CCCCN)n3cc(C(N)CC(C)C)nn3)CC2)n1 (some centres not stated) | -32.3% (active)
15 | CCCN(C(=O)Cn1ncc2c([nH]c3ccc(C)cc32)c1=O)c1ccccc1C | 11.2% (inactive)
16 | COc1cccc(C(=O)N(Cc2cccc(Cl)c2)Cc2ccco2)c1 | -12.2% (inactive)
17 | O=C(Nc1cccc([N+](=O)[O-])c1)Nn1cnnc1 | -44.2% (active)
18 | Cn1nc(-c2ccccc2)c(CO)c1Sc1ccccc1 | -64.5% (active)
19 | O=C(CSc1nnc(C2CC2)n1Cc1ccccc1)Nc1cccnc1Cl | 8.52% (inactive)
20 | COc1ccc(N2CCN(c3nc(-c4ccccc4F)nc4ccccc34)CC2)cc1 | -14.4% (inactive)
21 | Cn1cc(C(=O)c2ccc(Cl)cc2Cl)cc1C(=O)NN | -37.3% (active)
22 | c1ccc(-c2csc(N3CCc4ccccc4C3)n2)cc1 | 4.74% (inactive)

Row | Structure (SMILES) | activity change, negative = inhibition
23 | COc1ccc(-c2cn3c(n2)sc2cc(C(=O)Nc4ccccc4F)ccc23)cc1 | -2.21% (inactive)
24 | O=C(/C=C/c1ccc([N+](=O)[O-])cc1)NCCSCc1ccco1 | -97.8% (active)
25 | Fc1ccc(CSc2nc(NCc3ccccc3)c3ccccc3n2)cc1 | 21.1% (inactive)
26 | COc1ccc(N(C)C(=O)C2CCN(S(=O)(=O)c3cc(Br)cc4c3N(C(C)=O)CC4)CC2)cc1 | 6.85% (inactive)
27 | Cc1nn(-c2ccccc2)c(C)c1NC(=O)CCl | -2.92% (inactive)
28 | CCOC(=O)CSc1nnc(CNC(=O)c2cccs2)n1-c1ccccc1 | -4.34% (inactive)
29 | NC(=O)NCCCC(=O)O | -51% (active)
30 | O=C(Nc1ccc(S(=O)(=O)N2CCCCC2)cc1)C1CCN(C(=O)c2ccc(F)cc2)CC1 | -10.9% (inactive)
31 | CCOC(=O)c1ccccc1NC(=O)CCc1c(C)nc2c(c1C)c(=O)n(C)c(=O)n2C | 4.81% (inactive)
32 | CC(=O)c1ccc(NC(=O)C2CCN(S(=O)(=O)c3c(C)noc3/C=C/c3ccc(C)cc3)CC2)cc1 | 0.387% (inactive)
33 | O=C1OC(C(=O)Nc2cccc(Br)c2)Cc2ccccc21 (configuration not stated) | 3.01% (inactive)
34 | CCOC(=O)c1cn(CC)c2cc(F)c(F)cc2c1=O | -74.1% (active)
35 | COc1ccc(NC(=O)c2ccco2)cc1NC(=O)c1ccc(C#N)cc1F | -1.13% (inactive) and -9.12% (inactive)
36 | COc1ccc(Cn2c(C(=O)O)c(CNCCc3cccs3)c3ccc(OC)cc32)cc1 | 9.72% (inactive)
37 | Cc1ccc(S(=O)(=O)n2nc(C)c(S(=O)(=O)N3CCCCCC3)c2C)cc1 | 17.9% (inactive)
38 | Cc1ccc2nc(-c3ccc(SCC(=O)Nc4cc(C)on4)nc3)[nH]c2c1 | -40.5% (active)
39 | Cc1nnc(NC(=O)C(c2ccccc2)c2ccccc2)s1 | 0.172% (inactive)
40 | Cc1cccc(NC(c2cccc(F)c2)c2ccc3ccc(C)nc3c2O)n1 (configuration not stated) | -16.7% (inactive)
41 | Cc1cc(C)n(-c2c(F)c(F)c(COC(=O)c3ccccc3)c(F)c2F)n1 | -44% (active)
42 | O=C(Cc1ccc(Cl)cc1)NCC(c1cccs1)S(=O)(=O)c1ccc(Cl)cc1 (configuration not stated) | 4.53% (inactive)
43 | COc1ccc(-c2cc(C(F)(F)F)n3nc(-c4ccccc4)cc3n2)cc1OC | 6.49% (inactive)
44 | COc1ccc(S(=O)(=O)Nc2cc3c(C(=O)OC(C)C)c(C)oc3c3ccccc23)cc1 | -3.34% (inactive)

Row | Structure (SMILES) | activity change, negative = inhibition
45 | Cc1cc(OCC(=O)Nc2ncn[nH]2)c(C)c(C)c1Br | 3.31% (inactive)
46 | CCN(CCCNC(=O)c1cc2cc3cc(OC)ccc3nc2s1)c1ccccc1 | -2.73% (inactive)
47 | Cc1ccc(C(=O)Nc2ccc(C(=O)O)cc2)cc1S(=O)(=O)Nc1ccccc1 | 1% (inactive)
48 | COc1ccc(CNS(=O)(=O)c2cc3c4c(c2)CCN4C(=O)CC3)cc1 | -7.89% (inactive) and -23.2% (inactive)
49 | Cc1cccc(OCC(=O)NC2CC(C)(C)NC(C)(C)C2)c1 | 0.221% (inactive)
50 | Cc1nn(-c2nc(-c3ccccc3)cc(C(F)(F)F)n2)c(C)c1Cl | 5.82% (inactive)
51 | Cc1ccc(NC(=O)CSc2nc3c([nH]c4ccccc43)c(=O)n2-c2ccccc2)c(C)c1 | -35.7% (active)
52 | CCOC(=O)C1CCCN(C(=O)c2ccc(C)c(S(=O)(=O)N3CCCCC3)c2)C1 (configuration not stated) | -1.15% (inactive)
53 | COc1ccc(CNS(=O)(=O)c2cc(-c3cc(C)no3)ccc2C(C)C)cc1 | -31% (active)
54 | CSc1ncc(Cl)c(C(=O)Nc2ccc(S(=O)(=O)N3CCCC(C)C3)cc2)n1 (configuration not stated) | -5.19% (inactive)
55 | CCN(C(=O)c1sc2cc(OC)ccc2c1Cl)c1ccccc1 | 1.09% (inactive)
56 | CCOc1ccc(CCNC(=O)Nc2ccccc2)cc1OCC | 14.7% (inactive)
57 | CCn1c2ccccc2c2cc(CN3CCN(Cc4cccc(Cl)c4)CC3)ccc21 | -24.4% (inactive)
58 | COc1cccc(CNS(=O)(=O)c2ccc3c(c2)CC(C)N3C(=O)C2CCC2)c1 (configuration not stated) | -10.7% (inactive) and -1% (inactive)
59 | Cc1c(Cl)cccc1NC(=O)C1CCCN(C(=O)c2cnn(-c3ccccc3)c2-n2cccc2)C1 (configuration not stated) | 7.6% (inactive)
60 | CCOC(=O)c1ccccc1NC(=O)c1sc2nc(-c3ccc(F)cc3)cn2c1C | 6.46% (inactive)
61 | O=C(COc1ccccc1F)OCc1cc(=O)n2nc(C3CCCCC3)sc2n1 | 11% (inactive)
62 | O=C(c1ccc(Br)o1)N1CCN(CCOc2ccccc2)CC1 | 3.56% (inactive)
63 | COc1ccccc1-c1noc(-c2ccc(NCc3ccccc3)c([N+](=O)[O-])c2)n1 | 4.22% (inactive)
64 | CCn1c(=O)c(=O)n(CC)c2cc(N3CCCCC3)c(NC(=O)c3cccc(F)c3)cc21 | 4.44% (inactive)
65 | COCc1ccc(C(=O)N2CCc3c([nH]c4ccccc34)C2c2ccccn2)s1 (configuration not stated) | -33.8% (active)
66 | CC(=O)c1cccc(NC(=S)N2CCCC2)c1 | -8.06% (inactive)

Row | Structure (SMILES) | activity change, negative = inhibition
67 | CCc1sc(C(=O)N2CCN(CC(=O)Nc3cccc(F)c3)CC2)cc1C | -30.4% (active)
68 | O=C(CN1CCc2ccccc2C1)Nc1cccc(S(=O)(=O)N2CCOCC2)c1 | 27.4% (inactive)
69 | OC(COc1ccc2c(c1)CCC2)CN1CCN(c2cccc(Cl)c2)CC1 (configuration not stated) | -0.524% (inactive)
70 | CCOC(=O)c1c(NC(C)=O)c2c3c(sc2n1Cc1c(C)cc(C)cc1C)CCCC3 | 27.5% (inactive)
71 | O=C(CC(c1cccs1)N1Cc2ccccc2C1=O)Nc1ccc(F)c(F)c1 (configuration not stated) | -0.399% (inactive)
72 | COc1cc(C(=O)NCCS(=O)(=O)N2CCN(c3ccccc3)CC2)cc(OC)c1OC | -13.9% (inactive)
73 | COCCCNC(=O)c1ccc(NC(=O)c2nsc3ccccc23)cc1 | -4.68% (inactive)
74 | Cc1ccc(Cn2c(CCCNC(=O)C3CCCCC3)nc3ccccc32)cc1 | 10.5% (inactive)
75 | CCOC(=O)c1ccc(NNC(C)=O)c([N+](=O)[O-])c1 | -8.63% (inactive)
76 | COC(=O)c1cc(S(=O)(=O)N2CCN(c3cc(Cl)ccc3C)CC2)c[nH]1 | 5.54% (inactive)
77 | Cc1ccccc1CN1CCC(CNC(=O)c2c(C)oc3ncnc(N4CCCCC4)c23)CC1 | -6.32% (inactive)
78 | O=C(NCc1ccco1)C1CCCN(S(=O)(=O)c2cnc[nH]2)C1 (configuration not stated) | 6.39% (inactive)
79 | Cc1ccccc1-n1c(=O)c2ccccc2n(Cc2ccc(F)cc2)c1=O | 8.59% (inactive)
80 | CCOc1cccc(NC(=O)CSc2ncc(-c3ccc(Cl)cc3)[nH]2)c1 | -2.12% (inactive)
81 | C/C(=C\C(=O)c1ccccc1)Nc1cccc(O)c1 | -30.1% (active)
82 | COc1ccccc1NC(=O)CSc1oc(-c2ccco2)nc1S(=O)(=O)c1ccc(Br)cc1 | -50.6% (active)
83 | Cc1ccc(C(=O)N/C(=C/c2cccs2)C(=O)NCC2CCCO2)cc1 (configuration not stated) | -5.41% (inactive)
84 | COc1ccc(NC(=O)Nc2ccc3nsnc3c2)cc1 | -36.6% (active)
85 | CCc1ccc(NC(=O)c2nn(-c3ccc(C)cc3)c(=O)n(C)c2=O)cc1 | -19.1% (inactive)
86 | CC(C)c1ccc(NS(=O)(=O)c2ccc3[nH]cc(C(=O)NC4CCCC4)c(=O)c3c2)cc1 | 19.6% (inactive)
87 | O=C(CSc1ccccc1)Nc1cccc(S(=O)(=O)N2CCOCC2)c1 | -24.4% (inactive)
